Laboratory results: PubChem BioAssay AID1875 (Broad Institute, 2009)
The campaign covered roughly 300,000 compounds. About 65 (0.02%) were called active.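 How the source made its calls: active means lowest replicate activity score at least 50, where 100 means six control SD above control mean; inconclusive means lowest score under 50 but half or more replicates reach 50; inactive means the rest.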 This excerpt belongs to a sample that is enriched for actives.

experiment: polyadenylation inhibitors in yeast reporter cells, primary screen, luminescence, S. cerevisiae (AID 1875);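 further: yeast exposed to compound for 9 h at 30 °C; higher score means more reporter readthrough which indicates perturbed polyadenylation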; conditions: S. cerevisiae SKY197-pL101 polyadenylation reporter, beta-gal luminescence; at 12 µM; hits give high values; efflux-impaired pdr1/pdr3 knockout yeast; score 100 = 6 SD above DMSO

Activity score, inactive:
O=C(NCc1ccccc1)C1=C[C@@H](c2ccc(C(F)(F)F)cc2)C[C@@H](OCc2ccc(CO)cc2)O1 4.63%, Cc1nnc(SC(C)C(=O)Nc2ccc(S(=O)(=O)NC3CCCCC3)cc2)s1 (centres undefined) -4.69%, CCc1ccc2nc3sc(C(=O)Nc4nnc(CC)s4)c(N)c3cc2c1 34.8%, Nc1c(C(=O)c2cccs2)sc2nsc(SCCN3CCCCC3)c12 -10.6%, Cc1ccc(C(=O)NC2CCCC(C)C2C)cc1S(=O)(=O)N1CCCCC1 (centres undefined) 0.169%, O=C1C2C3C=CC(C3)C2C(=O)N1c1ccc(S(=O)(=O)Nc2nccs2)cc1 (centres undefined) -1.69%, FC(F)(F)c1cc(C(F)(F)F)c2ccc(N3CCN(c4ccccc4)CC3)nc2n1 -28.1%, COc1ccccc1N1CCN(C(=O)c2cc(=O)c3cc(C)cc(C)c3o2)CC1 -11.1%, CC1CCN(CCCn2c(SCC(=O)NC3CCCC3)nc3ccccc3c2=O)CC1 -3.59%, O=C(NCCc1ccccc1)C1CCC(Cn2c(=O)c3ccccc3n(Cc3cccnc3)c2=O)CC1 (centres undefined) -5.99%, CCCCn1c(N)c(N(CCOC)C(=O)c2oc3ccc(OC)cc3c2C)c(=O)[nH]c1=O -1.46%, Cc1c(S(=O)(=O)N2CC(C)CC(C)C2)c(=O)n(C)c(=O)n1C (centres undefined) 11.6%, CCN(CC)Cc1c(C(=O)N/N=C/c2cccc(OCc3ccc(F)cc3)c2)nnn1-c1nonc1N -15.4%, CC(=O)c1ccc(S(=O)(=O)N2CCN(c3nc4c(C)c(C)ccc4cc3C#N)CC2)cc1 13.6%, O=C(O)CCCn1cc(NC(=O)COc2cccc(Cl)c2)cn1 -6.55%, COc1ccc([N+](=O)[O-])cc1N(CC(O)CN(CC(C)C)CC(C)C)S(=O)(=O)c1ccc(C)cc1 (centres undefined) 12.6%, COC(=O)c1ccc(SCc2ccccc2)nc1 5.84%, O=C(COC(=O)Cc1ccccc1F)NNC(=O)c1ccc(Cl)cc1 0.16%, O=C(NC(Cc1ccccc1)C(=O)N1CCCC(C(F)(F)F)C1)c1ccccc1 (centres undefined) 5.98%, Cc1ccccc1CN1C[C@@H]2C[C@@H](c3cn(C)nc3-c3ccccc3)N3CCC[C@@]23C1=O -0.645%, COc1ccc(/C=C2\SC(=S)N(CCC(=O)Nc3ccccn3)C2=O)cc1OC 14.3%, CN(CCO)c1ccc(/C=N/Nc2nncc3ccccc23)cc1 -9.02%, CCn1c(Cc2ccc(OC)cc2)nnc1SCC(=O)Nc1ccc(N2CCOCC2)cc1 -14.5%, Cc1ccc(NC(=O)C(C)c2cccc(C(=O)c3ccccc3)c2)cc1 (centres undefined) -5.58%, CCOc1ccc(N2CC(C(=O)NCc3ccccn3)CC2=O)cc1 (centres undefined) 9.19%, COC(=O)CSc1ccc2nnc(CCNS(=O)(=O)c3ccc(C)cc3)n2n1 6.76%, COC(=O)Nc1ccc(S(=O)(=O)N(C)CC(F)(F)C(F)F)cc1 3.96%, CC1CC(NC(=O)/C(C#N)=C/c2ccc[nH]2)CC(C)(C)C1 (centres undefined) -5.8%, O=C1c2ccccc2C(=O)N1Cc1cc(-c2ccccc2Cl)no1 16.1%, C#CCOCCOCCOCCNc1nc(N2CCN(C(=O)C([C@@H](C)CC)n3cc(C(N)COC(=O)C(F)(F)F)nn3)CC2)nc(N2CCN(C(=O)[C@H](CCCCN)n3cc(C(N)CC(C)C)nn3)CC2)n1 (some centres undefined) -6.03%, COc1ccc(C(=O)C2CCCN(C(=O)c3cc4nc(C)cc(C)n4n3)C2)cc1F (centres undefined) 4.72%, O=[N+]([O-])c1cc(C(F)(F)F)ccc1NCCc1ccncc1 -17.4%, COc1ccccc1C(=O)NNC(=O)CCN1C(=O)/C(=C\c2ccccc2)SC1=S -4.37%, COc1ccc(-n2c(O)c(C=NCC(c3ccco3)N3CCCC3)c3ccccc3c2=O)cc1OC (centres undefined) 6.18%, CCOc1ccc(C2c3[nH]c4ccccc4c3CCN2Cc2cccn2-c2ncccn2)cc1 (centres undefined) 0.986%, CCC(Cc1ccccc1)NC(=O)C1CCCCC1 (centres undefined) 15.5%, Cc1ccc(NN=Nc2nc3c([nH]2)c(=O)n(C)c(=O)n3C)cc1 15.9%, Cc1ccc(CNC(=O)Cn2c(=O)c3sccc3n(Cc3cccc([N+](=O)[O-])c3)c2=O)cc1 -7.25%, S=c1[nH]cc(-c2ccc(Cl)cc2)n1-c1ccccc1 -13.1%, CC(C)c1ccc(OCC(O)CN2CCN(c3ccccn3)CC2)cc1 (centres undefined) -11.9%, COc1cc(/C=C/C(=O)OCC(=O)NC(=O)NCc2ccccc2)ccc1OCC#N -0.558%, O=C(Nc1ccccc1N1CCOCC1)c1ccc(OCc2cscn2)cc1 3%, O=C(C1CCN(c2nnc(-n3cccc3)s2)CC1)N1CCc2ccccc2C1 9.11%, N#CCSc1nc2ccc(N3CCOCC3)cc2c(=O)n1CCc1ccccc1 -15.9%, Cc1ccc(C(=O)N/C(=C\c2cn(C)c3ccccc23)C(=O)N2CCN(C)CC2)cc1 -4.13%, CN(C)C(=O)c1ccc(NC(=O)c2ccccc2-c2ccccc2)cc1 -1.15%, Cc1ccccc1N1C(=O)C(Oc2ccc(Cl)cc2)C1CNCC1CCCO1 (centres undefined) -13.7%, Clc1ccc(-c2nnc(-c3ccccc3)nc2N2CCSCC2)cc1 -11%, Cc1c(Br)cc(C(=O)N2CCCCCC2)c(C)c1C -12.8%, Cn1nccc1/C=N\NC(=O)c1ccc(Cl)cc1 7.4%, CN(Cc1nc(-c2cnccn2)no1)Cc1n[nH]c2c1CCCCC2 -15.8%, N#Cc1ccc(S(=O)(=O)NCC(=O)OCC(=O)NCCc2ccccc2)cc1 3.63%, COc1ccc(OC)c(NC(=O)CSc2nc(-c3ccccc3)cc(=O)[nH]2)c1 -4.65%, Cc1[nH]n(C(N)=S)c(=O)c1N=Nc1ccc(Cl)cc1Cl -14.2%, COc1cccc(NC(=O)CC(c2ccc(OC(C)C)cc2)c2ccccc2OC)c1 (centres undefined) 10.2%, CCOC(=O)c1nn(-c2ccccc2F)c2nc(Nc3ccccc3)cc(=O)n12 -12.8%, COc1cc(CNc2ncn[nH]2)ccc1OCc1ccccc1C 5.71%, O=C(NCc1ccco1)c1ccc(NS(=O)(=O)c2cccc([N+](=O)[O-])c2)cc1 -6.5%, CC(C)(C)C(=O)NC1CC2CCCC(C1)N2C(=O)Nc1ccccc1F (centres undefined) 0.739%
